The source of these data is article PMC7862700, “An all-to-all approach to the identification of sequence-specific readers for epigenetic DNA modifications on cytosine”.

Holding throughout (test): DAPPL (digital affinity profiling via proximity ligation, sequencing); 10 mM Tris-HCl pH 7.5, 50 mM NaCl, 1 mM DTT, 4% glycerol, room temperature, 30 min; GST-TFs on glutathione beads, 16-mer random dsDNA library, 0.1% formaldehyde crosslink after washing; high values mean tight binding
Experiment [1] deals with T1, FLI1 (Homo sapiens, UniProt Q01543 1-452).
T1 sequence: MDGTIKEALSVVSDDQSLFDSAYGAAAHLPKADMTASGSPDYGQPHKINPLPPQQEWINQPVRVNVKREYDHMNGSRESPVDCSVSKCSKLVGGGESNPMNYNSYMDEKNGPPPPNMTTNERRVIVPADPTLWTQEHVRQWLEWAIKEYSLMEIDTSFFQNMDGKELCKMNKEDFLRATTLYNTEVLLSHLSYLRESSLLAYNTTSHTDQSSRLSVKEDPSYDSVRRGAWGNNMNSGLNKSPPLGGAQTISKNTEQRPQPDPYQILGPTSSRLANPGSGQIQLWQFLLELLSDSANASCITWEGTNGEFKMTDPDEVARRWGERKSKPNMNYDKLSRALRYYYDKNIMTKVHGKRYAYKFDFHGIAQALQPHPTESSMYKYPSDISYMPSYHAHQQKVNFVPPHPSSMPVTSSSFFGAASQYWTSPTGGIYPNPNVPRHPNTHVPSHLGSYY
The settings on record: protein: recombinant; tags: N-terminal GST; dsDNA, one strand shown. A digest of the protocol:
(§1)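 Beads coated with glutathione captured GST-fused human transcription factors that had been expressed in yeast, and the factors were then given DNA barcodes and pooled with a tag-only sample. The pools were incubated with 200 nmole of a random double-stranded 16-mer DNA library in Tris/NaCl/DTT/glycerol buffer for 30 min at room temperature, washed, crosslinked with 0.1% formaldehyde and proximity-ligated with BsaI/T4 ligase at 37 °C for 1 h. PCR amplification and Illumina NextSeq500 sequencing came last. Binding signal is each hexamer's read frequency for a factor divided by its frequency for the tag-only sample.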

In experiment [2] the target is T2, GABPA (Homo sapiens, UniProt Q06546 1-454).
T2 sequence: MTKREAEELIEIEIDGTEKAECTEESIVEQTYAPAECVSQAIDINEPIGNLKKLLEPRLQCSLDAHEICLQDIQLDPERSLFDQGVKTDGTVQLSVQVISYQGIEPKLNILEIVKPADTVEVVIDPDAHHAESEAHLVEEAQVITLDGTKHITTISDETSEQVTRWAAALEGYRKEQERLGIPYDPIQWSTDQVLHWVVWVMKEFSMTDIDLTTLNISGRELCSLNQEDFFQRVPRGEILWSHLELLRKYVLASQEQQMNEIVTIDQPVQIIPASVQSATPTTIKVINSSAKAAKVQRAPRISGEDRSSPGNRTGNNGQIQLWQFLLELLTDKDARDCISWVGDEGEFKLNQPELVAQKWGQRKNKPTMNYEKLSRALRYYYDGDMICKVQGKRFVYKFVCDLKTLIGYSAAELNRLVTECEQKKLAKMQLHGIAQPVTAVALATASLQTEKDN
The settings on record: protein: recombinant; tags: N-terminal GST; dsDNA, one strand shown. A digest of the protocol: as §1

The target of experiment [3] is T3, ERG (Homo sapiens, UniProt P11308 1-479).
T3 sequence: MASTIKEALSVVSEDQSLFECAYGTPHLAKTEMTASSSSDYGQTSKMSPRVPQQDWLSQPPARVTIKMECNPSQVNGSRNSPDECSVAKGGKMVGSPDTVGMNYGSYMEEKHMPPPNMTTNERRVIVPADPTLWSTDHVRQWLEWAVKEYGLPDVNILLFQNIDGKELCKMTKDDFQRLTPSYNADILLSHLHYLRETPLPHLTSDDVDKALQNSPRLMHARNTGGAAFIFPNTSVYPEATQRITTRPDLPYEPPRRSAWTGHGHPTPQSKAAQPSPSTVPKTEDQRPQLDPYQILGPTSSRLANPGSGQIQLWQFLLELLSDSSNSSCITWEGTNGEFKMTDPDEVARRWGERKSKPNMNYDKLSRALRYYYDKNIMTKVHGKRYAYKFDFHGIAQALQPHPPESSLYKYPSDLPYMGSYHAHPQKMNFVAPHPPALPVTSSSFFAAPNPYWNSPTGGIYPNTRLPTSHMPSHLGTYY
The settings on record: protein: recombinant; tags: N-terminal GST; dsDNA, one strand shown. A digest of the protocol:
as §1

In experiment [4] the target is ELF1 (Homo sapiens, UniProt P32519 1-619). The settings on record: protein: recombinant; tags: N-terminal GST; dsDNA, one strand shown. A digest of the protocol:
as §1

Experiment [5] addresses T4, EHF (Homo sapiens, UniProt Q9NZC4 1-300).
T4 sequence: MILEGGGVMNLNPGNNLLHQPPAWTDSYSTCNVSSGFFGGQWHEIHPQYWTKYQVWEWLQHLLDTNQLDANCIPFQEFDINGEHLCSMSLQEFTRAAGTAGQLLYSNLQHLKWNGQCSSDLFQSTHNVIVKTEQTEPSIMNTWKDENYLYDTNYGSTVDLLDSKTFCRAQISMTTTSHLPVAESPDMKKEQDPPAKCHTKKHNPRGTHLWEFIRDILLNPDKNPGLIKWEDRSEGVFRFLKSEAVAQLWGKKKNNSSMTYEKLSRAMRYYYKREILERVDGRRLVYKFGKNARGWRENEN
The settings on record: protein: recombinant; tags: N-terminal GST; dsDNA, one strand shown. A digest of the protocol: as §1

The target in experiment [6] is SPI1 (Homo sapiens, UniProt P17947 1-270). The settings on record: protein: recombinant; tags: N-terminal GST; dsDNA, one strand shown. In short, it runs like this:
as §1

The target of experiment [7] is SPIB (Homo sapiens, UniProt Q01892 1-262). The following applies: protein: recombinant; tags: N-terminal GST; dsDNA, one strand shown. In short, it runs like this: as §1
SPIB, sequence (Q01892 whole entry): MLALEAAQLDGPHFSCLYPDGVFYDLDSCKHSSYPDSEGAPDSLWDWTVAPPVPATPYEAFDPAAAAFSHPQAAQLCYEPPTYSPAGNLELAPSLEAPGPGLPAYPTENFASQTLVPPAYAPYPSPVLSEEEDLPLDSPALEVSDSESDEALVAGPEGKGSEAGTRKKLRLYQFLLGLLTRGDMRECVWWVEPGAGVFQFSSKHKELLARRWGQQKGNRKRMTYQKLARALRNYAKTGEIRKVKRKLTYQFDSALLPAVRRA
Experiment [8] concerns the target T5, ELK3 (Homo sapiens, UniProt P41970 1-407).
T5 sequence: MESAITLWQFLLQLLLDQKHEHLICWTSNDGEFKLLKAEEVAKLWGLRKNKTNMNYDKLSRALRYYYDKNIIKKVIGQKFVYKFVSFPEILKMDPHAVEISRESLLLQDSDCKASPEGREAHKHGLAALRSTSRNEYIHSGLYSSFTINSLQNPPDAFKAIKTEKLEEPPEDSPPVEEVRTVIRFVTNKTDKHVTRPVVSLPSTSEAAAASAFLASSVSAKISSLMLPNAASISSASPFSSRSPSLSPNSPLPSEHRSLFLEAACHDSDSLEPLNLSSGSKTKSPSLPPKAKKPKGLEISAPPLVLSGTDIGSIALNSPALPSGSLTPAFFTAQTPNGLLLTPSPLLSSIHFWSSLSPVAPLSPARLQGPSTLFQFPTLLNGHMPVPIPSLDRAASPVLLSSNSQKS
The following applies: protein: recombinant; tags: N-terminal GST; dsDNA, one strand shown. A digest of the protocol:
as §1

Experiment [9] addresses T6, FEV (Homo sapiens, UniProt Q99581 1-238).
T6 sequence: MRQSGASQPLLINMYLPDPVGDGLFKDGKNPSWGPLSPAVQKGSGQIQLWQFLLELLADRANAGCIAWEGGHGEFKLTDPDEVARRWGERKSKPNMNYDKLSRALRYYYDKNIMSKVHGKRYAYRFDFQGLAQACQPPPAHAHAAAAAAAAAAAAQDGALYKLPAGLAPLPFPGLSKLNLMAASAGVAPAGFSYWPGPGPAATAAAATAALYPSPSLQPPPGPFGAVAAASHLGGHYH
The settings on record: protein: recombinant; tags: N-terminal GST; dsDNA, one strand shown. In short, it runs like this:
as §1

Experiment [10] concerns the target ETV5 (Homo sapiens, UniProt P41161 1-510). The settings on record: protein: recombinant; tags: N-terminal GST; dsDNA, one strand shown. In short, it runs like this:
as §1

Experiment [11] concerns the target HSF1 (Homo sapiens, UniProt Q00613 1-529). The settings on record: protein: recombinant; tags: N-terminal GST; chain copies: 3; dsDNA, one strand shown. A digest of the protocol: as §1
The target of experiment [12] is T7, SPIC (Homo sapiens, UniProt Q8N5J4 1-248).
T7 sequence: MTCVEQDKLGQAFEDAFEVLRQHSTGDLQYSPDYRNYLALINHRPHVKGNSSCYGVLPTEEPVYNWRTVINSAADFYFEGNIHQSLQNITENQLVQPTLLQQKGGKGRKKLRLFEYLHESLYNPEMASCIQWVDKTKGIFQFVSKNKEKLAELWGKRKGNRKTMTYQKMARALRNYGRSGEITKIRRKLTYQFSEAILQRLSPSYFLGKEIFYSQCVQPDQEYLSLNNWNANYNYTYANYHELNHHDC
The following applies: protein: recombinant; tags: N-terminal GST; dsDNA, one strand shown. In short, it runs like this: as §1

Experiment [13] addresses ELF4 (Homo sapiens, UniProt Q99607 1-663). The settings on record: protein: recombinant; tags: N-terminal GST; dsDNA, one strand shown. In short, it runs like this: as §1
The target of experiment [14] is T8, ELK4 (Homo sapiens, UniProt P28324-2 1-405).
T8 sequence: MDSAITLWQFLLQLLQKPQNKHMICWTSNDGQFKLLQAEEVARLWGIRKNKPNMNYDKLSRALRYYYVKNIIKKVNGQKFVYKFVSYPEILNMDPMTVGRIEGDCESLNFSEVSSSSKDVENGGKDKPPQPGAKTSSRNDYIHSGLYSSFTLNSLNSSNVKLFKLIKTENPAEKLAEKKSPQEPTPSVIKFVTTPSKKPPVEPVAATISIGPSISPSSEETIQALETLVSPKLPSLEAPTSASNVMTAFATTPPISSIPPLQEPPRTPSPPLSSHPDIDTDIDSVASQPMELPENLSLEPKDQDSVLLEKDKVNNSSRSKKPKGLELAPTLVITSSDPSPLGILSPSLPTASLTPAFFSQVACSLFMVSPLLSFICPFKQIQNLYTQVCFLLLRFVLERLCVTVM
The following applies: protein: recombinant; tags: N-terminal GST; dsDNA, one strand shown. In short, it runs like this:
as §1

Experiment [15] addresses T9, ETV2 (Homo sapiens, UniProt O00321 1-342).
T9 sequence: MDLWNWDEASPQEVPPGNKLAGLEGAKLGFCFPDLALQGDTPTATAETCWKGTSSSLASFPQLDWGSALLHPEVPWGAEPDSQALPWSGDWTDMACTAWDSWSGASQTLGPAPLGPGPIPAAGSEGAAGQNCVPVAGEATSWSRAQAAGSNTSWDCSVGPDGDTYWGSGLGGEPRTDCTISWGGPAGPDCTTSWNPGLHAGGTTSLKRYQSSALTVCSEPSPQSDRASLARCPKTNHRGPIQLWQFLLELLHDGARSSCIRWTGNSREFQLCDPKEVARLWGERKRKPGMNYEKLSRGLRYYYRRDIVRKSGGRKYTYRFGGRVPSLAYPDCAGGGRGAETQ
The settings on record: protein: recombinant; tags: N-terminal GST; dsDNA, one strand shown. A digest of the protocol:
as §1

Experiment [16] concerns the target T10, ELF3 (Homo sapiens, UniProt P78545 1-371).
T10 sequence: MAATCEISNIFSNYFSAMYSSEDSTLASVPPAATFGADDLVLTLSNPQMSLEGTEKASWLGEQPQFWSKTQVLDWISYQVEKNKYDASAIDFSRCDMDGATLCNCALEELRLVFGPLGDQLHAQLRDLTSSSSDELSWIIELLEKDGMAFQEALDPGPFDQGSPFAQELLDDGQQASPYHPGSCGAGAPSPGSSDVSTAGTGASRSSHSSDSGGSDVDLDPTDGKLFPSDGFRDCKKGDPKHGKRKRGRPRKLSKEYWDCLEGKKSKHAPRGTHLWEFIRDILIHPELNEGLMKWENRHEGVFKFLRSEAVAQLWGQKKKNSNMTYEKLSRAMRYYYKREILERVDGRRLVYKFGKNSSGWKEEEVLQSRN
The following applies: protein: recombinant; tags: N-terminal GST; dsDNA, one strand shown. A digest of the protocol:
as §1

For experiment [17], the target named is CRX (Homo sapiens, UniProt O43186 1-299). The settings on record: protein: recombinant; tags: N-terminal GST; dsDNA, one strand shown. In short, it runs like this:
as §1

Experiment [18] concerns the target ETV1 (Homo sapiens, UniProt P50549 1-477). The following applies: protein: recombinant; tags: N-terminal GST; dsDNA, one strand shown. A digest of the protocol:
as §1

HSF1, sequence (Q00613 whole entry): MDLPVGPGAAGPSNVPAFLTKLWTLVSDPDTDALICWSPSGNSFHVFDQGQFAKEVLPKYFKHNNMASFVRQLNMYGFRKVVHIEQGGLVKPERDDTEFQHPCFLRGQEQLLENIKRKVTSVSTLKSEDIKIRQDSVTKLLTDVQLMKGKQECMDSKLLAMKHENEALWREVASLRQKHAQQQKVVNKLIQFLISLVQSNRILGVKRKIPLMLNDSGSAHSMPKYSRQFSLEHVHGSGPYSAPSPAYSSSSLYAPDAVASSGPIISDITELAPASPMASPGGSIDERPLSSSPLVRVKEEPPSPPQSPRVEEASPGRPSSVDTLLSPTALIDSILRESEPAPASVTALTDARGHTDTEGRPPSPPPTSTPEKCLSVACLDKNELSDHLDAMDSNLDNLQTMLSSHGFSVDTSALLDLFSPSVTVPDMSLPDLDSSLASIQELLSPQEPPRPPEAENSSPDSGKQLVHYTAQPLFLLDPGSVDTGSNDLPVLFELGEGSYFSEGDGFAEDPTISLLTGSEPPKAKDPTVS
ETV1, sequence (P50549 whole entry): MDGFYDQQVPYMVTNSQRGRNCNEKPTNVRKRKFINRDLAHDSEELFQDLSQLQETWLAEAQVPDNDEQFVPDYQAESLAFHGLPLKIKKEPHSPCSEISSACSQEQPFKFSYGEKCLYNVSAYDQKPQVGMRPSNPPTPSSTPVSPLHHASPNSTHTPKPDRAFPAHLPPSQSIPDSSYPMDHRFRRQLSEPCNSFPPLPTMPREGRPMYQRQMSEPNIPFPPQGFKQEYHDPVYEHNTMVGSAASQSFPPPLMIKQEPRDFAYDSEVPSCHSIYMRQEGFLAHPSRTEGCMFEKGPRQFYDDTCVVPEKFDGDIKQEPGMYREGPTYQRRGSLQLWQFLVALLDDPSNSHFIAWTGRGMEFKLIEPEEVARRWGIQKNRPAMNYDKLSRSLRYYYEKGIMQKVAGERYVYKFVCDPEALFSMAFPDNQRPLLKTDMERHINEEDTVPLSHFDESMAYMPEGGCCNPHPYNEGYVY
ELF1, sequence (P32519 whole entry): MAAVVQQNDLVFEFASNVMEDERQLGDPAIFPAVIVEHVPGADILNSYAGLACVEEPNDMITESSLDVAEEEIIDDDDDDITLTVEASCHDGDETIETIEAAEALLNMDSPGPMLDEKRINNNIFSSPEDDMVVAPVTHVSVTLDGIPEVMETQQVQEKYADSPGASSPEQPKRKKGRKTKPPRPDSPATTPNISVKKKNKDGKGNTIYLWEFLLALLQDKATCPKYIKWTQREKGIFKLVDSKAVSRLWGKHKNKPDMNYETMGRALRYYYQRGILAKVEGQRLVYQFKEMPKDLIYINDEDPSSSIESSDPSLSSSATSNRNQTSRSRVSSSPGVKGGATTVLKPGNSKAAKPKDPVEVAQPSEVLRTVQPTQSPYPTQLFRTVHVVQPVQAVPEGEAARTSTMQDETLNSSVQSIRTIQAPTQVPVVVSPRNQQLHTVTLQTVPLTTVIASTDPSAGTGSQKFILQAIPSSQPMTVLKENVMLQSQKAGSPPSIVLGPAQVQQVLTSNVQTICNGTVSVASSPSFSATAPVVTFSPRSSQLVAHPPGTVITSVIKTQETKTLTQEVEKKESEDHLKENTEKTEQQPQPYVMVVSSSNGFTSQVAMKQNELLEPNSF
CRX, sequence (O43186 whole entry): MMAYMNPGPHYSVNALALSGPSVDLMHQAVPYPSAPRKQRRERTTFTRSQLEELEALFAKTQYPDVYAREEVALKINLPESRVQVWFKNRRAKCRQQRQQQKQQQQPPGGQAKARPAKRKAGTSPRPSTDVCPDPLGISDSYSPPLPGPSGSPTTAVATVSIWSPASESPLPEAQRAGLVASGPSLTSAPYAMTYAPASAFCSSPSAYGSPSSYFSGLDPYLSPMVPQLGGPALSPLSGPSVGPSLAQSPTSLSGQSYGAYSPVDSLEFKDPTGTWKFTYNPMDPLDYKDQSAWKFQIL
ELF4, sequence (Q99607 whole entry): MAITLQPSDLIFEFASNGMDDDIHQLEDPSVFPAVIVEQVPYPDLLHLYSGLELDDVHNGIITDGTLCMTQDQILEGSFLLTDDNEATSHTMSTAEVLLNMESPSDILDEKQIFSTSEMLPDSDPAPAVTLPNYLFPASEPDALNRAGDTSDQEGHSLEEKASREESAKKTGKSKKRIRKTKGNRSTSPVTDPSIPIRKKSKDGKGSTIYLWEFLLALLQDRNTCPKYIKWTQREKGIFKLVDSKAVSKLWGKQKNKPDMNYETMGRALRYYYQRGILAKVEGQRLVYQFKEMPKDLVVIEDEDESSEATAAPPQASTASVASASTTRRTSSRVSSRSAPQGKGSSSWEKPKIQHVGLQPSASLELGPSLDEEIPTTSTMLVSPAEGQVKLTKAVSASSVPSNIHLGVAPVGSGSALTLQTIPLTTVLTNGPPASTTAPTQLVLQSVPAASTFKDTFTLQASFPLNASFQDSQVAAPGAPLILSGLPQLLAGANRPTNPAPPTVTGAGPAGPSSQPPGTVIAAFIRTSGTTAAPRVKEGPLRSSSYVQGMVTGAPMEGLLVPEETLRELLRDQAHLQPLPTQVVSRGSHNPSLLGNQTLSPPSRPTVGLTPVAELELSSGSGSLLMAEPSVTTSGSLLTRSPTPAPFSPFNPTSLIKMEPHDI
ETV5, sequence (P41161 whole entry): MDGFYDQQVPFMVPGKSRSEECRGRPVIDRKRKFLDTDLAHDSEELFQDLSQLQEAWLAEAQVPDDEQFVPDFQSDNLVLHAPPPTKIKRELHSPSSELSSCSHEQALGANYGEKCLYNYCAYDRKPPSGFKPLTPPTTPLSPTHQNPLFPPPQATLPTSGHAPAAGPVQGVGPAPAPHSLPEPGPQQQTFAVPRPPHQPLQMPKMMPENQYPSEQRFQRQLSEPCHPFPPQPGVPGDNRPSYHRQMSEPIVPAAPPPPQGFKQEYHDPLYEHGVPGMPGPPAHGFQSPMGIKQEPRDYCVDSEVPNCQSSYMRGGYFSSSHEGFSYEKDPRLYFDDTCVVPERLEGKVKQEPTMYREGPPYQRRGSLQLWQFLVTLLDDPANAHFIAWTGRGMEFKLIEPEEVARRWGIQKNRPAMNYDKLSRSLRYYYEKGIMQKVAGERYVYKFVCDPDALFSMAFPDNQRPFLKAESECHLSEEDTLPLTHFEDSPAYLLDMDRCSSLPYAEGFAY

CATTAC: the binding signal is 1.09 fold enrichment (6-mer frequency, TF over GST control) in experiment [1]; 1.2 fold enrichment (6-mer frequency, TF over GST control) in experiment [2]; 1.06 fold enrichment (6-mer frequency, TF over GST control) in [3]; 1.17 fold enrichment (6-mer frequency, TF over GST control) in experiment [4]; 1.13 fold enrichment (6-mer frequency, TF over GST control) in [5]; 1.1 fold enrichment (6-mer frequency, TF over GST control) in experiment [6]. Besides, the binding signal in experiment [7] was 1.17 fold enrichment (6-mer frequency, TF over GST control); in experiment [8], 1.15 fold enrichment (6-mer frequency, TF over GST control); in [9] it was 1.12 fold enrichment (6-mer frequency, TF over GST control); in [10], 1.13 fold enrichment (6-mer frequency, TF over GST control); in experiment [11] it was 1.02 fold enrichment (6-mer frequency, TF over GST control); in experiment [12], 1.05 fold enrichment (6-mer frequency, TF over GST control). In addition, the binding signal was 1.1 fold enrichment (6-mer frequency, TF over GST control) in [13]; 1.17 fold enrichment (6-mer frequency, TF over GST control) in [14]; 1.22 fold enrichment (6-mer frequency, TF over GST control) in experiment [15]; 1.08 fold enrichment (6-mer frequency, TF over GST control) in [16]; 1.18 fold enrichment (6-mer frequency, TF over GST control) in experiment [17]; 1.18 fold enrichment (6-mer frequency, TF over GST control) in experiment [18].
